Changes are numbered by the printed parent chain.
Legend:
Assay in all cases: yeast three-hybrid, YBZ-1, SC-Leu-His + 0.5 mM 3-AT, 4 days
Conditions in all cases: tags: N-Gal4 AD-HA kept; label: inside an RPR1-promoter hybrid RNA with tandem MS2 sites; ssRNA
PUM1 PUF domain R1-GFE = PUM1 PUF domain R1-GFE (Homo sapiens, UniProt Q14671 828-1176, S863G;R864F;Q867E)
Summary of the method: (§1)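 Sequencing with Illumina followed PCR amplification of the repeat regions from transformants grown four days on SC-Leu (input) or SC-Leu-His + 0.5 mM 3-AT (selection). The transformants were strain YBZ-1 with a LexA–MS2 coat fusion and a HIS3 reporter, carrying Pumilio-1 PUF domain libraries and matching RNA elements. The interaction score is the log change in variant frequency from input to selection, computed in log2 with a pseudocount of 1 for absent variants.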

PUM1 PUF domain R1-RKK = PUM1 PUF domain R1-RKK (Homo sapiens, UniProt Q14671 828-1176, S863R;R864K;Q867K)
Summary of the method: as §1

PUM1 PUF domain R1-KGT = PUM1 PUF domain R1-KGT (Homo sapiens, UniProt Q14671 828-1176, S863K;R864G;Q867T)
Summary of the method: as §1

PUM1 PUF domain R4-SPG = PUM1 PUF domain R4-SPG (Homo sapiens, UniProt Q14671 828-1176, N971S;H972P;Q975G)
Summary of the method: as §1

PUM1 PUF domain R6-FRV = biological target: T1, PUM1 PUF domain R6-FRV (Homo sapiens, UniProt Q14671 828-1176, N1043F;Y1044R;Q1047V)
T1 sequence: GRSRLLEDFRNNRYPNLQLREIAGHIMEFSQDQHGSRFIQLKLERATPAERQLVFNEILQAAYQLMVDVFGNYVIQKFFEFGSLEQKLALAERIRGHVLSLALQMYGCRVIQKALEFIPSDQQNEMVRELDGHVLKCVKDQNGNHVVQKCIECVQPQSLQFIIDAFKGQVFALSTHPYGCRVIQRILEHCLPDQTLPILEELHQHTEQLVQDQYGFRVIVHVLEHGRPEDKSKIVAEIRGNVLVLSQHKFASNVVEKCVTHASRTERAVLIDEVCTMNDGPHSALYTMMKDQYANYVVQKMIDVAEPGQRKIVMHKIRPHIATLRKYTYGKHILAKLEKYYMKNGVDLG
Summary of the method: as §1

PUM1 PUF domain R3-EWA = PUM1 PUF domain R3-EWA (Homo sapiens, UniProt Q14671 828-1176, C935E;R936W;Q939A)
Summary of the method: as §1

PUM1 PUF domain R5-GQC = PUM1 PUF domain R5-GQC (Homo sapiens, UniProt Q14671 828-1176, C1007G;R1008Q;Q1011C)
Summary of the method: as §1

PUM1 PUF domain R4-RMI = PUM1 PUF domain R4-RMI (Homo sapiens, UniProt Q14671 828-1176, N971R;H972M;Q975I)
Summary of the method: as §1

PUM1 PUF domain R5-DRN = PUM1 PUF domain R5-DRN (Homo sapiens, UniProt Q14671 828-1176, C1007D;Q1011N)
Summary of the method: as §1

PUM1 PUF domain R4-DFM = PUM1 PUF domain R4-DFM (Homo sapiens, UniProt Q14671 828-1176, N971D;H972F;Q975M)
Summary of the method: as §1

PUM1 PUF domain R2-EWG = PUM1 PUF domain R2-EWG (Homo sapiens, UniProt Q14671 828-1176, N899E;Y900W;Q903G)
Summary of the method: as §1

PUM1 PUF domain R6-TWD = biological target: T2, PUM1 PUF domain R6-TWD (Homo sapiens, UniProt Q14671 828-1176, N1043T;Y1044W;Q1047D)
T2 sequence: T1 sequence with F216T, R217W, V220D
Summary of the method: as §1

PUM1 PUF domain R5-VNR = PUM1 PUF domain R5-VNR (Homo sapiens, UniProt Q14671 828-1176, C1007V;R1008N;Q1011R)
Summary of the method: as §1

PUM1 PUF domain R5-RLM = PUM1 PUF domain R5-RLM (Homo sapiens, UniProt Q14671 828-1176, C1007R;R1008L;Q1011M)
Summary of the method: as §1

PUM1 PUF domain R8-KWF = PUM1 PUF domain R8-KWF (Homo sapiens, UniProt Q14671 828-1176, N1122K;Y1123W;Q1126F)
Summary of the method: as §1

PUM1 PUF domain R8-PYF = PUM1 PUF domain R8-PYF (Homo sapiens, UniProt Q14671 828-1176, N1122P;Q1126F)
Summary of the method: as §1

PUM1 PUF domain R3-RTM = PUM1 PUF domain R3-RTM (Homo sapiens, UniProt Q14671 828-1176, C935R;R936T;Q939M)
Summary of the method: as §1

PUM1 PUF domain R3-KFN = PUM1 PUF domain R3-KFN (Homo sapiens, UniProt Q14671 828-1176, C935K;R936F;Q939N)
Summary of the method: as §1

PUM1 PUF domain R3-IFK = PUM1 PUF domain R3-IFK (Homo sapiens, UniProt Q14671 828-1176, C935I;R936F;Q939K)
Summary of the method: as §1

PUM1 PUF domain R5-PHS = PUM1 PUF domain R5-PHS (Homo sapiens, UniProt Q14671 828-1176, C1007P;R1008H;Q1011S)
Summary of the method: as §1

Chain of PUM1 PUF domain R4-SPG (Q14671 828-1176 N971S/H972P/Q975G): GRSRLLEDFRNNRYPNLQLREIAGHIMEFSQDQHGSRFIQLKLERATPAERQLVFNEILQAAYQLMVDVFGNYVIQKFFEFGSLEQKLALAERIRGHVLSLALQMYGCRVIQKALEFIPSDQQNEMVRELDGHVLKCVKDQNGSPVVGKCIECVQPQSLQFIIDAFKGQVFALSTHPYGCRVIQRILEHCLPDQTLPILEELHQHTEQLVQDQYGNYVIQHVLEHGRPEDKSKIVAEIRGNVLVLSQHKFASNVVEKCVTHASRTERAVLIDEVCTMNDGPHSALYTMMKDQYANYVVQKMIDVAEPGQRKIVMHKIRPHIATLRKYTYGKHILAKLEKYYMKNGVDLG
Chain of PUM1 PUF domain R3-EWA (Q14671 828-1176 C935E/R936W/Q939A): as the sequence (Q14671 828-1176 N971S/H972P/Q975G) above, with C108E, R109W, Q112A, S144N, P145H, G148Q counted along it

Q: How did the binding signal (PUM1 PUF domain R1-GFE) turn out when “GGCUAGAACUAGUGGAUCCCCCGGCGCCCGGCGGCUCGAGCCCGGGUAAGUGUAAAUUGUCUGCAUGCCGCCGGGCGCCAUGCCUGCAGGUCGACUCUAGAAAACAUG” was run?
A: 0.52 log2 enrichment (interaction score)

Q: What about the binding signal (PUM1 PUF domain R1-RKK) of the same sequence?
A: 3.57 log2 enrichment (interaction score)

Q: And the binding signal (PUM1 PUF domain R1-KGT)?
A: 3.61 log2 enrichment (interaction score)

Q: Which binding signal (PUM1 PUF domain R4-SPG) does the source give for “GGCUAGAACUAGUGGAUCCCCCGGCGCCCGGCGGCUCGAGCCCGGGUAAGUGUAAAUAGUCUGCAUGCCGCCGGGCGCCAUGCCUGCAGGUCGACUCUAGAAAACAUG” here?
A: 4.58 log2 enrichment (interaction score)

Q: What about the binding signal (PUM1 PUF domain R6-FRV) of the same sequence?
A: 2.7 log2 enrichment (interaction score)

Q: What about the binding signal (PUM1 PUF domain R3-EWA) of the same sequence?
A: 4.04 log2 enrichment (interaction score)

Q: And the binding signal (PUM1 PUF domain R5-GQC)?
A: 3.41 log2 enrichment (interaction score)

Q: What about the binding signal (PUM1 PUF domain R4-RMI) of the same sequence?
A: 3.31 log2 enrichment (interaction score)

Q: And the binding signal (PUM1 PUF domain R5-DRN)?
A: 3.15 log2 enrichment (interaction score)

Q: What about the binding signal (PUM1 PUF domain R4-DFM) of the same sequence?
A: 5.89 log2 enrichment (interaction score)

Q: For “GGCUAGAACUAGUGGAUCCCCCGGCGCCCGGCGGCUCGAGCCCGGGUAAGUGUACAUAGUCUGCAUGCCGCCGGGCGCCAUGCCUGCAGGUCGACUCUAGAAAACAUG”, which binding signal (PUM1 PUF domain R4-SPG) is on record?
A: 2.11 log2 enrichment (interaction score)

Q: What about the binding signal (PUM1 PUF domain R4-DFM) of the same sequence?
A: 5.35 log2 enrichment (interaction score)

Q: Which binding signal (PUM1 PUF domain R2-EWG) does the source give for “GGCUAGAACUAGUGGAUCCCCCGGCGCCCGGCGGCUCGAGCCCGGGUAAGUGUAAAAAGUCUGCAUGCCGCCGGGCGCCAUGCCUGCAGGUCGACUCUAGAAAACAUG” here?
A: 8.11 log2 enrichment (interaction score)

Q: “GGCUAGAACUAGUGGAUCCCCCGGCGCCCGGCGGCUCGAGCCCGGGUAAGUGUAUAUAGUCUGCAUGCCGCCGGGCGCCAUGCCUGCAGGUCGACUCUAGAAAACAUG” was tested. Which binding signal (PUM1 PUF domain R4-SPG) did it give?
A: 3.58 log2 enrichment (interaction score)

Q: Which binding signal (PUM1 PUF domain R6-TWD) does the source give for “GGCUAGAACUAGUGGAUCCCCCGGCGCCCGGCGGCUCGAGCCCGGGUAAGUGAAAAUAGUCUGCAUGCCGCCGGGCGCCAUGCCUGCAGGUCGACUCUAGAAAACAUG” here?
A: 3.18 log2 enrichment (interaction score)

Q: “GGCUAGAACUAGUGGAUCCCCCGGCGCCCGGCGGCUCGAGCCCGGGUAAGUGUUAAUAGUCUGCAUGCCGCCGGGCGCCAUGCCUGCAGGUCGACUCUAGAAAACAUG” was tested. Which binding signal (PUM1 PUF domain R5-VNR) did it give?
A: 2.69 log2 enrichment (interaction score)

Q: What about the binding signal (PUM1 PUF domain R5-RLM) of the same sequence?
A: 2.52 log2 enrichment (interaction score)

Q: Which binding signal (PUM1 PUF domain R1-GFE) does the source give for “GGCUAGAACUAGUGGAUCCCCCGGCGCCCGGCGGCUCGAGCCCGGGUAAGUGUAAAUGGUCUGCAUGCCGCCGGGCGCCAUGCCUGCAGGUCGACUCUAGAAAACAUG” here?
A: 4.79 log2 enrichment (interaction score)

Q: For “GGCUAGAACUAGUGGAUCCCCCGGCGCCCGGCGGCUCGAGCCCGGGUAAGUGUCAAUAGUCUGCAUGCCGCCGGGCGCCAUGCCUGCAGGUCGACUCUAGAAAACAUG”, which binding signal (PUM1 PUF domain R5-DRN) is on record?
A: 1.45 log2 enrichment (interaction score)

Q: And the binding signal (PUM1 PUF domain R5-RLM)?
A: 1.79 log2 enrichment (interaction score)

Q: What does the source list for “GGCUAGAACUAGUGGAUCCCCCGGCGCCCGGCGGCUCGAGCCCGGGUAAGCGUAAAUAGUCUGCAUGCCGCCGGGCGCCAUGCCUGCAGGUCGACUCUAGAAAACAUG”?
A: binding signal (PUM1 PUF domain R8-KWF): 4.32 log2 enrichment (interaction score); binding signal (PUM1 PUF domain R8-PYF): 5.02 log2 enrichment (interaction score)

Q: “GGCUAGAACUAGUGGAUCCCCCGGCGCCCGGCGGCUCGAGCCCGGGUAAGUGUAAGUAGUCUGCAUGCCGCCGGGCGCCAUGCCUGCAGGUCGACUCUAGAAAACAUG” was tested. Which binding signal (PUM1 PUF domain R3-EWA) did it give?
A: 4.37 log2 enrichment (interaction score)

Q: With “GGCUAGAACUAGUGGAUCCCCCGGCGCCCGGCGGCUCGAGCCCGGGUAAGUGUAAAUCGUCUGCAUGCCGCCGGGCGCCAUGCCUGCAGGUCGACUCUAGAAAACAUG” as the sequence, how does the binding signal (PUM1 PUF domain R1-KGT) read?
A: 4.83 log2 enrichment (interaction score)

Q: Which binding signal (PUM1 PUF domain R3-RTM) does the source give for “GGCUAGAACUAGUGGAUCCCCCGGCGCCCGGCGGCUCGAGCCCGGGUAAGUGUAAUUAGUCUGCAUGCCGCCGGGCGCCAUGCCUGCAGGUCGACUCUAGAAAACAUG” here?
A: 2.52 log2 enrichment (interaction score)

Q: What about the binding signal (PUM1 PUF domain R3-EWA) of the same sequence?
A: 4.15 log2 enrichment (interaction score)

Q: And the binding signal (PUM1 PUF domain R3-KFN)?
A: 3.99 log2 enrichment (interaction score)

Q: And the binding signal (PUM1 PUF domain R3-IFK)?
A: 2.58 log2 enrichment (interaction score)

Q: “GGCUAGAACUAGUGGAUCCCCCGGCGCCCGGCGGCUCGAGCCCGGGUAAGUGUGAAUAGUCUGCAUGCCGCCGGGCGCCAUGCCUGCAGGUCGACUCUAGAAAACAUG” was tested. Which binding signal (PUM1 PUF domain R5-PHS) did it give?
A: 2.78 log2 enrichment (interaction score)

Q: “GGCUAGAACUAGUGGAUCCCCCGGCGCCCGGCGGCUCGAGCCCGGGUAAGUGUAAAGAGUCUGCAUGCCGCCGGGCGCCAUGCCUGCAGGUCGACUCUAGAAAACAUG” was tested. Which binding signal (PUM1 PUF domain R2-EWG) did it give?
A: 4.05 log2 enrichment (interaction score)
